# CHT allo act: allosteric activators of human choline transporter CHT; Q9GZV3; CHT-expressing cells, membrane potential dye, choline EC20; hits give high values; LV-AA mutant CHT in HEK293 cells; B-score at 10 µM; actives 0.49% (n = 310,000); AID 488977;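 active = initial fluorescence not abnormally high and integrated response B-score, plate-corrected, over 3 SD above library mean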
# CHT inh: inhibitors of human choline transporter CHT; Q9GZV3; CHT-expressing cells, membrane potential dye, choline response; hits give low values; B-score at 10 µM; actives 0.86% (n = 310,000);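 active = B-score over 3 SD under the library average, and starting fluorescence ratio not unusually high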;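 note: choline stimulus applied at its EC90 after an EC20 pre-addition; B-score computed on integrated fluorescence ratio after choline addition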
# ANO1 activ: mouse TMEM16A channel activation, primary screen; HEK293 TMEM16A/YFP-H148Q/I152L, iodide quench fluorescence; hits give low values; B-score at 10 µM; actives 0.3% (n = 340,000); AID 623877;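 active = fluorescence-ratio B-score plate-corrected deviation score at least 3 library SD below zero, with starting fluorescence score within 5 deviations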;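 note: channel opened by trigger with iodide after compound preincubation; score built on the fluorescence ratio of max minus min over baseline; more negative score means more quench and so TMEM16A activation or potentiation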
# TMEM16A inh: mouse TMEM16A channel inhibition, primary screen. Q8BHY3. HEK293 TMEM16A/YFP iodide influx fluorescence, ionomycin. normalized B-score (activity score, 25-100; higher = stronger inhibition) at 10 µM. actives 1.2% (n = 310,000);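 active = ratio plate-corrected score three or more library SD toward inhibition, starting fluorescence score within five deviations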;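 note: score derived from kinetic fluorescence span divided by baseline fluorescence per well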
# CHT block conf: human CHT inhibition, confirmatory screen; actives 70% (n = 2,400); CHT activity remaining % of control (hits give low values), % at 10 µM; CHT-expressing cells, choline membrane potential dye; LV-to-AA substituted CHT, HEK293 cells; shares compounds with CHT inh; AID 493221;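 active = choline transporter activity left, mean of duplicates at 10 µM, below buffer-only control mean minus 3 SD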;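 note: depolarization triggered by choline at its EC90 following an EC20 pre-addition; 0% = hemicholinium-3 full block and 100% = buffer-only control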
# HEK293 CHT ctr: CHT inhibitor counter-screen hit in parental HEK293 cells | AID 493222 | membrane potential dye, choline response; active = decrease or increase beyond buffer ±3SD | actives 4% (n = 2,400) | shares compounds with CHT inh | membrane potential ratio readout (active if shifted either direction beyond buffer ±3SD; no single direction) at 10 µM;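 note: parental cells lack the transporter so any hit is non-specific; ratio is peak minus trough fluorescence over baseline after EC90 choline challenge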
# * hit, by the source's call; i = inactive; . = not tested or not shown. Rows were chosen to be rich in hits. Some 2.4% of all compounds tested hit in one or more screens of this group.
SMILES,CHT allo act,CHT inh,ANO1 activ,TMEM16A inh,CHT block conf,HEK293 CHT ctr
COc1cc(CNCCc2c[nH]c3ccccc23)ccc1OCc1ccccc1F,i,i,i,i,.,.
CCCCCCSc1cc(C)nc2ncnn12,i,i,i,i,.,.
O=C(NCc1cccc(C(F)(F)F)c1)c1cc(Cl)ccc1Cl,i,-5.8*,i,i,i,i
O=C(CN1C(=O)NC2(CCCCCCC2)C1=O)Nc1ccc(Cl)cc1,.,.,i,.,.,.
CN(Cc1ccccc1)C(=O)CN1CCN(C(c2ccccc2)c2ccccc2)CC1,i,-8.3*,i,i,52%*,i
COc1ccc(/C(O)=C2/C(=O)C(=O)N(c3ccccn3)C2c2cccc(Cl)c2)cc1 (stereo not given),i,-5.3*,i,i,59%*,i
CC1CCCC(C)N1CCCNC(=O)c1nn(C)c2c1CSc1ccccc1-2 (stereo not given),i,-11*,i,i,2.4%*,i
O=C(CCC(=O)N1CCN(S(=O)(=O)c2ccc(Cl)cc2)CC1)NCc1ccccc1,i,i,i,i,.,.
Clc1ccc(CSc2ncnc3nc[nH]c23)cc1,i,-6.2*,i,i,i,i
COc1ccccc1NS(=O)(=O)c1cc(C(=O)NCC(c2ccco2)N2CCCCC2)ccc1C (stereo not given),i,-12*,i,i,11%*,i
CCn1c(SCC(=O)N=Nc2c(O)[nH]c3ccccc23)nc2ccccc21,i,-7*,i,i,54%*,i
COc1ccc(Cl)cc1C(=O)NNC(=O)CNC(=O)c1ccco1,.,.,i,.,.,.
COc1ccc(-c2cc(C(=O)NCCCN3CCOCC3)c3cc(C(C)C)ccc3n2)cc1,i,-7.4*,i,i,50%*,i
O=Cc1cccn1Cc1ccc(Cl)cc1Cl,i,i,i,i,.,.
COc1ccc(C2C(C(C)=O)=C(O)C(=O)N2c2ccc(Br)cc2)cc1 (stereo not given),i,i,i,i,.,.
Cc1ccccc1N1CCN(C2CCCN(C(=O)CCC3(C)CC3)C2)CC1 (stereo not given),i,i,i,i,.,.
CC(=O)N1CCN(C(=O)c2cc3c(s2)CCC(C)C3)CC1 (stereo not given),.,.,i,.,.,.
CN1CCN(S(=O)(=O)c2cccc(C(=O)N(C)Cc3cccs3)c2)CC1,.,.,i,.,.,.
O=c1cc(-c2ccc(O)cc2)oc2ccccc12,i,i,i,i,.,.
CC(C)(C)C(=O)Cn1c(=N)n(Cc2ccccc2)c2ccccc21,i,i,i,i,.,.
CC(C)(C)c1ccc(C(=O)CC(Sc2ccc(Cl)cc2)C(=O)O)cc1 (stereo not given),i,-8.4*,i,i,6.4%*,i
O=C(O)c1cnn(-c2nc(-c3ccc(F)cc3)cs2)c1C(F)(F)F,i,i,i,i,.,.
Cc1nc2nc(C)c(NS(=O)(=O)c3ccc(CC(C)C)cc3)c(=O)n2[nH]1,i,i,i,i,.,.
CN1CCN(S(=O)(=O)c2cccc(C(=O)Nc3ccc(Br)cc3Br)c2)CC1,i,-10*,i,i,8.7%*,i
C[C@@H]1CCCCCCCCC(=O)OCCN(C(=O)OC(C)(C)C)[C@H](C)CCCCCCCCC(=O)OCCN(C(=O)OC(C)(C)C)[C@H](C)CCCCCCCCC(=O)OCCN(C(=O)OC(C)(C)C)[C@H](C)CCCCCCCCC(=O)OCCN1C(=O)OC(C)(C)C,.,.,i,.,.,.
SMILES,CHT allo act,CHT inh,ANO1 activ,TMEM16A inh,CHT block conf,HEK293 CHT ctr
CC(/C=C1\NC(=S)NC1=O)=C\c1ccccc1,i,-5.5*,i,i,68%*,i
COc1ccc(NC(=O)CNC(=O)N2CC(=O)Nc3ccccc32)cc1OC,i,i,i,i,.,.
CCC(C(=O)N1CCOCC1)n1c2ccccc2c2nc(=O)cc(C)n21 (stereo not given),i,i,i,i,.,.
Cn1c2ccc(F)cc2c2ncn(CCN3CCOCC3)c(=O)c21,i,i,i,i,.,.
Cn1ccnc1SCC(=O)Nc1ccc2nc(SCC(=O)NC3CC3)sc2c1,i,-16*,.,i,21%*,i
COCCNc1c(-c2ccc(OC)cc2)nc2ccc(Cl)cn12,i,-9.6*,i,i,i,i
CCOCCc1nnc(NC(=O)Cc2c(F)cccc2Cl)s1,i,i,i,i,.,.
CCOc1ccc(C2NC(=O)c3sc(=S)n(-c4ccccc4)c3N2)cc1 (stereo not given),i,-4.9*,i,i,i,i
O=C(CCC1CCCC1)NCCCNC(=O)CCC1CCCC1,i,-6.5*,i,i,38%*,i
COc1ccc(-n2cnnc2SCC(=O)Nc2cc(S(=O)(=O)N3CCCCC3)ccc2C)cc1,i,-5.3*,i,i,53%*,i
COc1ccc(-c2nc3cc([N+](=O)[O-])ccc3o2)cc1,i,-5.2*,i,i,i,i
CC(=O)c1ccc(OC(=O)C(CCS(C)(=O)=O)N2C(=O)c3ccccc3C2=O)cc1 (stereo not given),i,i,i,i,.,.
COc1ccc(OCc2cc(C(=O)N3CCSCC3)no2)c(Cl)c1,i,i,i,i,.,.
Cc1cc(C)cc(NC(=S)N2CCC(NC(=O)c3ccc(F)cc3)CC2)c1,i,i,i,i,.,.
Cn1c2c(c3ccccc31)CCN1CCC[C@]21c1ccccc1,i,-5.1*,i,i,i,i
CS(=O)(=O)C1=NSC2=NC(=O)/C(=C\c3ccc(OS(=O)(=O)c4ccccc4)cc3)C(=N)N21,i,-6.6*,i,i,58%*,i
CCOC(=O)C1=C(CC)OC(N)=C(C#N)C1c1cc(OC)ccc1OC (stereo not given),i,-13*,i,i,i,i
C=CCn1cnc2c(nnn2-c2ccc(C)c(Cl)c2)c1=O,i,i,i,i,.,.
Cc1nn(C(C)(C)C)c(OC(=O)C2CCCC2)c1S(=O)(=O)c1ccccc1,.,.,i,.,.,.
CCCN(CCC)CCCNC(=S)Nc1ccc2nc(N3CCN(CC)CC3)cc(C)c2c1,i,-6.7*,i,i,49%*,2.2*
COc1ccc(CNC(=O)[C@H](C)NC(=O)N2CCn3c2nc2ccccc23)cc1,i,-6*,i,i,47%*,i
O=C(CNC(=O)c1ccc(Cl)cc1Cl)OCC(=O)c1ccc2c(c1)OCCO2,i,-6.7*,i,i,66%*,i
CCc1nnc(NS(=O)(=O)c2ccc(NC(=O)c3cc(Cl)ccc3Cl)cc2)s1,i,-6.1*,i,i,30%*,i
Cc1cc(Nc2ccc(Cl)cc2)nc(NCc2ccccc2)n1,i,i,i,i,.,.
